Screening data (PubChem)
HP1b binding inh – inhibitors of HP1-beta chromodomain binding to methylated histone tails. AlphaScreen HP1-beta / biotin-H3K9me3 peptide binding. Potency, µM (top dose mostly 114 µM), for the others: at the top dose activity change, negative = inhibition, most hits filed as inhibitors. P83916. AID 540317. hit rate 0.56% among 390,000; also: potency is read from the fitted curve at half-maximal effect; nearly all actives have a fitted effect of over 70% in size
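HP1-beta protein (50 nM final) preincubated 30 min at room temperature with biotinylated H3(1-18)K9me3 peptide (50 nM) in PBS pH 7.4, 0.01% Tween-20, then compound added for 30 min. AlphaScreen streptavidin donor/nickel chelate acceptor beads (10 ug/mL final), 30 min dark, luminescence read.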
PI5P4K alpha inh – PI5P4K alpha (human) kinase inhibition. PI5P4Kalpha enzyme, ADP-Glo luminescence, 60 min; hits give low values. max response, %. hit rate 1.2% among 330,000; active = max response of -50% or lower; inconclusive = between -30% and -50%; inactive = -30% or higher; also: value at the top dose of about 77 µM; % is scaled to controls: 0 for no effect and ±100 for the full control effect
Target sequence (P48426 whole entry, looked up): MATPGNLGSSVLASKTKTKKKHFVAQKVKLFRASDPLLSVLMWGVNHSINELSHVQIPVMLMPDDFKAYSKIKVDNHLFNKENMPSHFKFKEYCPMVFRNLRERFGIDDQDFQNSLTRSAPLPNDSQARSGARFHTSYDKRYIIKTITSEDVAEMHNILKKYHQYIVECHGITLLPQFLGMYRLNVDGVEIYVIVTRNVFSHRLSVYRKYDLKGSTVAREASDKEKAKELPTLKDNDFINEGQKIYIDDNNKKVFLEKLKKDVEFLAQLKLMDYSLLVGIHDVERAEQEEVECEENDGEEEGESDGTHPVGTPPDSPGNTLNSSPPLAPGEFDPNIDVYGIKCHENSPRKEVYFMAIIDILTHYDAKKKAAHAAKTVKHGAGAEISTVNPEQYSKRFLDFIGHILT
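PI5P4Kalpha ADP-Glo assay; 5 microM ATP final; 60 min RT reaction; HEPES pH 7.4/EGTA/CHAPS, 5% DMSO; controls lacking substrate or enzyme; luminescent end-point.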
JMJD2A Tudor inh – JMJD2A Tudor domain (human) inhibition | O75164 | AlphaScreen JMJD2A-Tudor / H3K4me3 peptide binding | Potency, µM (top dose mostly 114 µM), for the others: at the top dose activity change, negative = inhibition, hits mostly inhibitors | hit rate 4.4% among 390,000 | AID 504339; also: potency is read from the fitted curve at half-maximal effect; % is scaled to controls: 0 for no effect and ±100 for the full control effect; nearly all actives have a fitted effect of over 50% in size
BAZ2B inh – BAZ2B (human) inhibition; Q9UIF8; AlphaScreen BAZ2B-H3K14Ac peptide displacement; Potency, µM (series often up to 114 µM), inactives show at the top dose activity change, negative = inhibition, usual class: inhibitors; hit rate 4.4% among 360,000; AID 504333; also: potency is read from the fitted curve at half-maximal effect; % is scaled to controls: 0 for no effect and ±100 for the full control effect; nearly all actives have a fitted effect of over 60% in size
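Compounds, titrated to a top concentration of 110 uM, were incubated 30 min at room temperature with preformed BAZ2B/acetyl-K14 H3 peptide complex (50 nM each). Proximity signal was measured by AlphaScreen after 20 min with beads.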
PLK1 PBD block – inhibitors of human PLK1 polo-box domain binding; P53350; Plk1 PBD binding of FITC phosphopeptide, fluorescence polarization; Potency, µM, without a hit: max response, negative = inhibition, most hits filed as inhibitors; hit rate 2.8% among 360,000; also: potency is read from the fitted curve at half-maximal effect; series mostly up to about 57 µM; % is scaled to controls: 0 for no effect and ±100 for the full control effect; nearly all actives have a fitted effect of over 65% in size
G9a block – blocks human histone lysine methyltransferase G9a; Potency, µM (doses to about 102 µM), without a hit: at the highest dose activity, negative = inhibition, actives largely listed as inhibitors; Q96KQ7; hit rate 8.8% among 350,000; G9a H3K9 monomethylation, AlphaScreen, 2 h; AID 504332; also: potency is read from the fitted curve at half-maximal effect; % is scaled to controls: 0 for no effect and ±100 for the full control effect; nearly all actives have a fitted effect of over 75% in size
Target sequence (Q96KQ7 913-1193 limits assumed): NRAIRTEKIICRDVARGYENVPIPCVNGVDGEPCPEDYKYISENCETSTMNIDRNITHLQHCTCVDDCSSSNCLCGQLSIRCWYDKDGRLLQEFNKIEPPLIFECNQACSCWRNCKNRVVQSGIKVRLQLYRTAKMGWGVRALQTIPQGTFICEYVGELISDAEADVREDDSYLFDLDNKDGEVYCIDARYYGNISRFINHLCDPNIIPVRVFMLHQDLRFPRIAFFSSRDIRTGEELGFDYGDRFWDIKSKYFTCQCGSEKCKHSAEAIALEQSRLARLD
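G9a (20 nM) preincubated 15 min RT with compounds, then 500 nM biotinylated H3K9 peptide and 20 uM SAM added; 2 h RT reaction. Monomethyl-H3K9 product detected by AlphaScreen with anti-H3K9me1 antibody, streptavidin donor and anti-rabbit IgG acceptor beads.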
* = called active by the depositor; ? = inconclusive; nt = no result shown; [ ] = dose if it differs, or a comment. Only some compounds are listed: those with a hit (about 12% of all), similar ones and a draw of the others. Unless noted, calls follow the shape of the dose curve; as a rule, active = well fitted curve in the direction sought with a large enough effect; inconclusive = small, poorly fitted or top-dose-only effect, or another doubt; inactive = no such curve, though single readings can be large; an effect the other way counts as inactive or inconclusive.

SMILES	HP1b binding inh	PI5P4K alpha inh	JMJD2A Tudor inh	BAZ2B inh	PLK1 PBD block	G9a block
CCOc1ccccc1NC(=O)c1cnc2n(c1=O)CCS2	29%	1	1%	-2%	-10%	79µM*
O=C(OCC#CCSc1nnc(-c2ccc(F)cc2)o1)c1ccc(F)cc1	nt	nt	57%	nt	nt	nt
COc1ccc2c(c1)c1c(c(=O)n(Cc3ccccc3)c(=O)n1CC(=O)Nc1c(C)cccc1C)n2C	53%	nt	3%	1%	nt	?
CCOc1cc(C(=O)N(CC)CC(=O)Nc2c(F)cccc2F)ccc1OCC(=O)N1CCCCC1	25%	-4	2%	21%	2%	5%
COC(=O)c1scc(-c2ccc(C)cc2)c1S(=O)(=O)Nc1cc(OC)c(OC)c(OC)c1	-8%	nt	-30%	-25%	nt	0%[59 µM]
Cc1ccc(NC(=O)c2cnn(-c3ccccc3)c2NC(=O)c2ccco2)cc1	-10%	?	-32%[11.4 µM]	5%	3.4µM*	15%
COc1cc(C(C)=O)ccc1OCC(O)CNCC(O)c1ccccc1 (stereo not drawn)	?	-8	28µM*	56µM*	4%	24%
NC(=O)c1sc2nc3c(c(-c4ccco4)c2c1N)CCC3	0%	nt	79µM*	?	?	?
CCN1/C(=C/c2ccc3cc(C)ccc3[n+]2CC)Sc2ccc3sccc3c21	?	-13	?	nt	?	nt
COc1ccccc1N1CCN(C(c2cc3ccc(C)cc3[nH]c2=O)c2nnnn2C2CCCC2)CC1 (stereo not drawn)	-1%	nt	?	?	-9%	28µM*
N#Cc1c(N)sc(=S)c2c1CCN(Cc1ccccc1)C2	nt	nt	nt	79µM*	nt	?
O=C(CO/N=C/c1cccc([N+](=O)[O-])c1)Nc1ccc2ccccc2c1	6%	0	-26%	?	-2%	0.89µM*
O=C(Cn1nnc(-c2ccccc2)n1)NNC(=O)c1ccccc1	?	-9	-11%	-18%	-17%	40µM*
C=C1c2ccccc2NC(=O)N1c1ccc(OC)cc1	17%	1	-21%	0%	-15%	20µM*
COc1ccc2c(CC(=O)NCc3ccc4c(c3)OCO4)coc2c1	-19%	nt	40µM*	50µM*	-16%	?
O=C(COC(=O)c1ccc2ncsc2c1)NC(=O)C1CCCCC1	43%	nt	-11%	nt	nt	nt
COc1ccc(S(=O)(=O)N2CCCC2C(=O)Nc2nnc(-c3cccnc3)s2)cc1 (stereo not drawn)	-26%	nt	-26%	-8%	27µM*	3.5µM*
Cc1ccc(NC(=S)c2ccncc2)c(C)c1	52%	6	0%	?	-4%	79µM*
CC1CCN(c2c([N+](=O)[O-])nn(-c3ccc4c(c3)OCCO4)[n+]2[O-])CC1	?	2	?	22µM*	-9%	35µM*
O=c1[nH]cnc2ncc(-c3ccc(O)cc3)nc12	22%	?	79µM*	nt	1%	nt
Cc1nc(Nc2ccc(C(=O)O)cc2)sc1-c1ccccc1	10%	?	?	-34%	-24%	-39%
CCOC(=O)C(=CNNc1ccccc1)C(=O)OCC	-35%	0	79µM*	?	?	2µM*
COC(=O)c1c(-c2cccs2)csc1NC(=O)c1cccc(Cl)c1	30%	nt	51%	19%	nt	?
O=C(Nc1ccccc1F)c1ccc(CSc2ncccn2)cc1	23%	2	1%	-16%	-13%	?
CCOc1ccccc1NC(=O)c1c(NC(=O)c2ccccc2C)sc2c1CCC(C)C2 (stereo not drawn)	15%	nt	-12%	4%	nt	14µM*
SMILES	HP1b binding inh	PI5P4K alpha inh	JMJD2A Tudor inh	BAZ2B inh	PLK1 PBD block	G9a block
ClCCn1c(CCl)nc2ccc(Cl)cc21	nt	1	nt	nt	3%	nt
COc1ccc(/C=N/NS(=O)(=O)c2ccc(C)cc2)cc1OC(=O)c1ccccc1	5%	-3	-32%	79µM*	-9%	-22%[59 µM]
COC(=O)c1ccccc1NC(=S)NC(NC(=O)c1ccco1)C(Cl)(Cl)Cl (stereo not drawn)	-5%	nt	-32%	-3%	-26%	2.2µM*
COCCCNC(=O)C(C#N)c1nc2ccccc2nc1N1CCCC1 (stereo not drawn)	34%	13	-6%	?	?	40µM*
O=[N+]([O-])c1cccc2c(S(=O)(=O)N3CCOCC3)cccc12	0%	?	-35%	?	-3%	nt
COC(=O)C1=C(C)N(c2cccc(OC)c2)C(=O)/C1=C\c1ccco1	40µM*	-5	45µM*	18µM*	30µM*	?
COc1cc(/C=C/c2nc(C#N)c(N3CCCCC3)o2)cc(OC)c1OC	41%	nt	-2%	-31%	nt	-4%[59 µM]
O=C(O)C(NS(=O)(=O)c1ccc(F)cc1)c1ccccc1 (stereo not drawn)	21%	0	-2%	-3%	-4%	-35%
CCCOc1ccc(C2C(C(=O)c3cc4ccccc4o3)=C(O)C(=O)N2c2cc(C)on2)cc1 (stereo not drawn)	9%	-17	?	-30%	?	32µM*
Cc1cccc2cc3c(N)c(C#N)sc3nc12	112%	6	11%	9%	-6%	7.9µM*
Cc1nnc(NC(=O)CCS(=O)(=O)c2ccccc2)s1	3%	4	-3%	-18%	-6%	?
Cc1ccc(/C=c2\sc3nc(-c4ccccc4Br)nn3c2=O)o1	1%	?	50µM*	50µM*	-26%	3.5µM*
O=C(O)c1cc([N+](=O)[O-])c(N2CCCC2)c([N+](=O)[O-])c1	9%	-21	3%	-14%	-2%	8.9µM*
CSc1ccc(CNC(=O)Cn2nc(N3CCN(c4ccccc4)CC3)ccc2=O)cc1	22%	nt	-5%	-13%	nt	-3%[59 µM]
CN(C(=O)c1ccccc1F)C(c1ccccc1)c1ccccc1	65%	-7	26%	19%	-8%	-5%[59 µM]
CC(=O)c1ccc(OCCOc2ccc([N+](=O)[O-])cc2)cc1	16%	5	-12%	-19%	-15%	5%
Cc1ccoc1C(=O)NCCNC(=O)c1occc1C	18%	1	-18%	11%	-1%	-12%
CSc1ccc(CNc2ccccn2)cc1	4%	-3	-24%	-10%	-10%	45µM*
